Assay outcomes from PubChem.
Only some compounds are listed: those with a hit (about 8.1% of all), similar ones and a draw of the others.
KB-V1 cytotox: qHTS assay for MDR1-selective chemotherapeutics: Primary screen using the drug-selected MDR subline cells KB-V1; KB-V1 MDR cells viability, CellTiter-Glo, 72 h; Potency, µM (doses to about 46.1 µM), usual class: cytotoxic; actives 3.4% (n = 400,000); note: nearly all actives have a fitted effect of over 60% in size
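KB-V1 MDR subline cells in DMEM (phenol-red free, 10% FBS) exposed to compounds in qHTS concentration series for 72 h at 37 degrees C. Viability read by CellTiter-Glo luminescence; concentration-effect curves fitted after normalization and correction.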
ELG1 repair inh: qHTS screen for small molecules that inhibit ELG1-dependent DNA repair in human embryonic kidney (HEK293T) cells expressing luciferase-tagged ELG1; actives 2.3% (n = 330,000); HEK293T ELG1-luciferase reporter, luminescence, 16 h; DNA damage induced by 5-fluorouridine; AID 504467, 2011; Potency, µM (series often up to 46.1 µM), hits mostly inhibitors; note: nearly all actives have a fitted effect of over 55% in size
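Step one: seed 2,000 cells per well. Step two: pin-transfer compound or DMSO alongside 5-fluorouridine. Step three: incubate 16 hr, 37 °C, 5% CO2. Step four: add ONE-Glo, wait 30 min, read luminescence.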
MCF10A rereplic: A quantitative high throughput screen for small molecules that induce DNA re-replication in MCF 10a normal breast cells. MCF 10A DNA re-replication, Hoechst nuclear intensity, 48 h. Potency, µM (series often up to 46.1 µM), most hits filed as activators. actives 2.9% (n = 350,000). AID 624296, 2012; note: nearly all actives have a fitted effect of over 50% in size
SW480 rerep: A quantitative high throughput screen for small molecules that induce DNA re-replication in SW480 colon adenocarcinoma cells. SW480 DNA re-replication, Hoechst DNA content imaging, 48 h. Potency, µM (doses to about 46.1 µM), hits mostly activators. actives 1.8% (n = 340,000). AID 624297, 2012; note: nearly all actives have a fitted effect of over 55% in size
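Readout is total intensity of Hoechst-stained nuclei, excited at 405 nm and collected at 500-530 nm. Compound treatment lasted 48 hr at 37 C in 5% CO2 before staining.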
KB-3-1 cytotox: qHTS assay for MDR1-selective chemotherapeutics: Primary screen using the parental adenocarcinoma cell KB-3-1; KB-3-1 viability, CellTiter-Glo ATP luminescence, 72 h; Potency, µM (top dose mostly 46.1 µM), hits mostly cytotoxic; actives 1.4% (n = 400,000); note: nearly all actives have a fitted effect of over 60% in size
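Viability of parental KB-3-1 cells, measured by CellTiter-Glo luminescence, followed a 72 h incubation at 37 °C with pinned compounds in phenol-red-free DMEM containing 10% FBS.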
Large screens that a line does not name were inactive; ! = a repeat was not active. Calls come from the whole dose curve; as a rule, active = well fitted curve in the direction sought with a large enough effect; inconclusive = small, poorly fitted or top-dose-only effect, or another doubt; inactive = no such curve, though single readings can be large; an effect the other way counts as inactive or inconclusive.

CCn1c(CC(=O)Nc2ccccc2C)nnc1SCC(=O)Nc1nncs1	none
C#C[C@]1(OC(C)=O)CCC2C3CCC4=CC(=O)CC[C@@H]4C3CC[C@@]21C (stereo partly drawn)	KB-V1 cytotox 9.2µM, KB-3-1 cytotox inconclusive
C/C(=N\NC(=O)c1c(Cl)cnn1C)c1cccc(NC(=O)COc2ccccc2)c1	ELG1 repair inh inconclusive, MCF10A rereplic 16µM
COc1ccc(Nc2ccncc2[N+](=O)[O-])cc1	ELG1 repair inh 5.8µM, KB-3-1 cytotox inconclusive
COc1ccc2sc(N(Cc3cccnc3)C(=O)c3cccs3)nc2c1	KB-V1 cytotox inconclusive, KB-3-1 cytotox 16.4µM (no result: ELG1 repair inh, MCF10A rereplic, SW480 rerep)
Cc1ccc(C)c(-c2[nH]ncc2CN2CCCC(CO)(Cc3ccccc3C)C2)c1 (stereo not drawn)	KB-V1 cytotox inconclusive, MCF10A rereplic inconclusive
CCOC(=O)C1=CCN(S(=O)(=O)c2ccccc2Br)C1c1cccc(Cl)c1 (stereo not drawn)	none (no result: ELG1 repair inh, MCF10A rereplic, SW480 rerep)
Cc1cc(OCCCC(=O)Nc2nnc(C3CC3)s2)ccc1Cl	KB-V1 cytotox inconclusive, SW480 rerep inconclusive
COc1ccc(OC)c(NC(=O)CSC2=Nc3ccccc3C3=NC(CC(=O)NCc4ccco4)C(=O)N23)c1 (stereo not drawn)	none (no result: ELG1 repair inh, MCF10A rereplic, SW480 rerep)
CCOC(=O)c1ccc(N2CCOCC2)c(NC(=O)c2c(-c3ccccc3)noc2C)c1	KB-V1 cytotox inconclusive, MCF10A rereplic 10.3µM, SW480 rerep 20.6µM, KB-3-1 cytotox 5.8µM
CCOC(=O)CN=C/C(C(C)=O)=C(/C)O	none
CCOC(=O)c1[nH]cnc1C(=O)Nc1cccc(N)n1	ELG1 repair inh 9.2µM, KB-3-1 cytotox inconclusive
COc1ccc(N2C(=O)CCC(C(=O)N3CCCCC3)C2c2ccc(OC)c(OC)c2)cc1 (stereo not drawn)	none
COc1ccc(CN(CCC(c2ccc(F)cc2)C2CCOC(C)(C)C2)C(=O)c2ccco2)cc1 (stereo not drawn)	KB-V1 cytotox inconclusive, ELG1 repair inh 10µM, MCF10A rereplic 23µM, KB-3-1 cytotox inconclusive
CCN(CC)C(=O)C1CCN(Cc2ccc(Br)cc2)CC1	KB-V1 cytotox 18µM
CC1CCC(C(C)C)C(OCC(O)CNC(C)c2ccccc2)C1 (stereo not drawn)	KB-V1 cytotox 21µM, MCF10A rereplic 16µM, KB-3-1 cytotox inconclusive
COc1cccc(OC)c1C(=O)Nc1ccccc1NC(=O)c1c(OC)cccc1OC	none
COc1cc(/C=C2\SC(=S)N(Nc3ccccc3)C2=O)cc(OC)c1OC	none
CCOc1cc(/C=N\NC(=O)c2c(C)nc3ccccn23)ccc1O	MCF10A rereplic inconclusive
COc1cccc(/C=N/Nc2nc3ccccc3[nH]2)c1O	KB-V1 cytotox inconclusive, ELG1 repair inh 4.1µM, MCF10A rereplic inconclusive, SW480 rerep inconclusive, KB-3-1 cytotox 5.8µM
Cc1ccc(C)c(Cn2nnc3c(=O)[nH]c(C4CCN(S(=O)(=O)c5ccc(S(=O)(=O)NC6CC6)cc5)CC4)nc32)c1	KB-V1 cytotox inconclusive, ELG1 repair inh 16.4µM, KB-3-1 cytotox inconclusive
N#CC1=C(N)OC2=C(CCc3ccccc32)C1c1ccccc1Cl (stereo not drawn)	KB-V1 cytotox 4.6µM, ELG1 repair inh inconclusive, MCF10A rereplic 2.9µM, SW480 rerep 8.2µM, KB-3-1 cytotox inconclusive
Clc1ccccc1-c1nc(Nc2ccccc2)nc2ccc(Br)cc12	none (no result: ELG1 repair inh, MCF10A rereplic, SW480 rerep)
CCCOC(=O)C1=C(C)NC2=C(C(=O)CCC2)C1c1cccs1 (stereo not drawn)	KB-V1 cytotox 23µM
COCCn1cnc2c(c1=O)c1nc3ccccc3nc1n2/N=C/c1ccco1	none
C#CC(=O)N(c1cc(OC)ccc1OC)C(C(=O)NC1CCCC1)c1cccs1 (stereo not drawn)	KB-V1 cytotox inconclusive, ELG1 repair inh 23µM, SW480 rerep 0.15µM, KB-3-1 cytotox 15µM
CCOC(=O)c1cnc2ccc(C)cc2c1NCCN1CCOCC1	ELG1 repair inh inconclusive
Cc1ccc2sc(N(CCCN(C)C)C(=O)c3ccc(S(=O)(=O)N(C)C4CCCCC4)cc3)nc2c1C	KB-V1 cytotox 18.4µM, MCF10A rereplic 23.1µM, SW480 rerep inconclusive, KB-3-1 cytotox 23.1µM
COc1ccc(S(=O)(=O)Nc2cccc(-c3ccc4nncn4n3)c2)cc1	KB-V1 cytotox inconclusive, MCF10A rereplic 5.8µM, SW480 rerep 3.5µM, KB-3-1 cytotox 5.8µM
C[C@H](NC(=O)c1[nH]cnc1C(=O)Nc1ccc(CNC(=O)OC(C)(C)C)cc1)C(=O)OC(C)(C)C	ELG1 repair inh 16.4µM, MCF10A rereplic inconclusive, SW480 rerep inconclusive, KB-3-1 cytotox inconclusive
Nc1nc2[nH]cc(CCc3ccc(C(=O)N[C@@H](CCC(=O)O)C(=O)O)cc3)c2c(=O)[nH]1	none (no result: ELG1 repair inh, MCF10A rereplic, SW480 rerep)
COc1cc(-c2noc(C)c2C#Cc2ccc(N)cc2)cc(OC)c1OC	KB-V1 cytotox 1.3µM!, MCF10A rereplic inconclusive, SW480 rerep 1.2µM, KB-3-1 cytotox 0.82µM!
O=C(CN1CCCCCC1)Nc1ccc(F)c(F)c1	none
CC(C)OC(=O)C(NC(=O)c1ccccc1)=C1CCCCC1	KB-V1 cytotox 21µM
COc1ccc(OCCCC(=O)Nc2cccc(C(C)=O)c2)cc1	ELG1 repair inh 18.4µM
CCOC(=O)c1cccc(NC(=O)CNS(=O)(=O)c2cccs2)c1	KB-V1 cytotox 23.1µM
O=C(CSc1nnc2c(n1)[nH]c1ccccc12)Nc1nncs1	none
CC(C)(C)OC(=O)N1CCN(C(=O)OCC2c3ccccc3-c3ccccc32)CC1C(=O)O (stereo not drawn)	none (no result: ELG1 repair inh)
CCCNC(=O)c1onc(CSc2ccc(F)cc2)c1C(=O)NCCC	MCF10A rereplic inconclusive, SW480 rerep inconclusive
N#CC(C(=S)Nc1ccccc1)c1nc2ccccc2[nH]1 (stereo not drawn)	KB-V1 cytotox inconclusive, ELG1 repair inh 13µM, MCF10A rereplic inconclusive, SW480 rerep inconclusive
O=C(COc1cccc(C(F)(F)F)c1)N1CCN(c2ccccc2O)CC1	none
CCN(CC)C(=O)c1cc(-c2ccc(Br)cc2)on1	KB-V1 cytotox 5.2µM, ELG1 repair inh inconclusive
CCOC(=O)Nc1cc(NC(=O)OCC)ncn1	none (no result: ELG1 repair inh)
COc1ccc(Cl)c2sc(N(CCN(C)C)C(=O)CCS(=O)(=O)c3ccc(C)cc3)nc12	MCF10A rereplic inconclusive
COc1ccc(NC(=S)N2CCN(c3ncccn3)CC2)cc1	none
CCN(CC(=O)N1CCCC1)S(=O)(=O)c1ccc(Br)cc1	none
CCOc1ccc(N(C)S(=O)(=O)c2ccc(C)c(C(=O)N3CCN(Cc4ccc5c(c4)OCO5)CC3)c2)cc1	ELG1 repair inh 16.4µM, MCF10A rereplic inconclusive, KB-3-1 cytotox inconclusive
CCOC(=O)CNC(=S)N(Cc1ccc(C)cc1)Cc1ccc(C)o1	KB-V1 cytotox 16µM
O=C(Nc1ccccc1)C1CCN(S(=O)(=O)c2ccc3[nH]c4c(c3c2)CCCCC4)CC1	none (no result: ELG1 repair inh, MCF10A rereplic, SW480 rerep)
